The target of assay [1] is N-terminal Xaa-Pro-Lys N-methyltransferase 1 (Homo sapiens) (UniProt Q9BV86). The experiment in a line: qHTS Assay for Inhibitors of N-terminal methyltransferase 1 (NTMT1): LOPAC validation of the NTMT1 SAHH-coupled ThioGlo3 Assay (AID 1347143). Further: nearly all actives have a fitted effect of over 70% in size. Further: potency means the concentration at half of the fitted maximal effect. In short, it runs like this: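 Fluorescence read-out (excitation 340nm, emission 450nm) of SAH-derived thiol, measured via SAHH coupling and ThioGlo3, taken immediately and after a 30 min room-temperature reaction, then normalized to the background read. Enzyme: NTMT1 at 125nM; cofactor SAM 100uM in the added reagent.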
(qHTS replaces the single test concentration by a dilution series.)

The test system of assay [2] is Zika virus NS2B-NS3 protease (unlinked). The experiment in a line: Optimization of GU AMC qHTS for Zika virus inhibitors: Unlinked NS2B-NS3 protease assay (AID 1347151). Further: nearly all actives have a fitted effect of over 80% in size. Further: potency means the concentration at half of the fitted maximal effect. In short, it runs like this: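 Fluorescence read-out (340 nm ex / 450 nm em) of AMC peptide cleavage, taken immediately and after 15 min at room temperature (~20% conversion). Enzyme was the unlinked NS2B–NS3 complex at 25 nM in Tris pH 8.0 buffer.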

A short description of assay [3]: qHTS of pediatric cancer cell lines to identify multiple opportunities for drug repurposing: Confirmatory screen for DAOY cells (AID 1347114). Further: nearly all actives have a fitted effect of over 65% in size. Further: potency means the concentration at half of the fitted maximal effect. In outline: (§1)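 Viability measured as metabolically active cells via CellTiter-Glo luminescence following 48 hours of compound exposure, 11-point dilutions in confirmatory testing. 500-1,000 cells/well plated 5 hours before dosing; controls were DMSO and 2.3 µM bortezomib.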

The nature of assay [4]: qHTS of pediatric cancer cell lines to identify multiple opportunities for drug repurposing: Confirmatory screen for SJ-GBM2 cells (AID 1347116). Further: nearly all actives have a fitted effect of over 60% in size. Further: potency means the concentration at half of the fitted maximal effect. In short, it runs like this:
as §1

Assay [5] in a line: qHTS of pediatric cancer cell lines to identify multiple opportunities for drug repurposing: Confirmatory screen for BT-37 cells (AID 1347117). Further: nearly all actives have a fitted effect of over 55% in size. Further: potency means the concentration at half of the fitted maximal effect. In outline: (§2)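 Cells (500-1,000/well) in growth media were settled 5 h at 37 degrees C, then given compounds for 48 h. Viability was read as CellTiter-Glo luminescence. Primary runs used MIPE at 11 points (0.78 nM-46 µM) and NPC at 8 points (0.59 nM-46 µM); follow-ups used 11 points.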

Assay [6] in a line: qHTS of pediatric cancer cell lines to identify multiple opportunities for drug repurposing: Confirmatory screen for TC32 cells (AID 1347118).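 Further: cells exposed to compound for 48 h before the read; nearly all actives have a fitted effect of over 65% in size.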 Further: potency means the concentration at half of the fitted maximal effect. In short, it runs like this: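 qHTS, TC32, 48 h drug treatment, CellTiter-Glo luminescence as a proxy for metabolically active cells; primary top concentration 46 µM (MIPE 11-pt, NPC 8-pt); confirmatory 11-pt.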
Assay [7] can be described thus: qHTS of pediatric cancer cell lines to identify multiple opportunities for drug repurposing: Confirmatory screen for MG 63 (6-TG R) cells (AID 1347119). Further: nearly all actives have a fitted effect of over 55% in size. Further: potency means the concentration at half of the fitted maximal effect. In outline: as §2
Assay [8] in a line: qHTS of pediatric cancer cell lines to identify multiple opportunities for drug repurposing: Confirmatory screen for U-2 OS cells (AID 1347122). Further: nearly all actives have a fitted effect of over 65% in size. Further: potency means the concentration at half of the fitted maximal effect. In short, it runs like this: as §2
Assay [9] can be described thus: qHTS of pediatric cancer cell lines to identify multiple opportunities for drug repurposing: Confirmatory screen for Rh41 cells (AID 1347123).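 Further: 48 h compound exposure; nearly all actives have a fitted effect of over 60% in size.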 Further: potency means the concentration at half of the fitted maximal effect. In outline: as §2
Assay [10] can be described thus: qHTS of pediatric cancer cell lines to identify multiple opportunities for drug repurposing: Confirmatory screen for RD cells (AID 1347124).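 Further: cells exposed to compound for 48 h before viability readout; nearly all actives have a fitted effect of over 65% in size.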 Further: potency means the concentration at half of the fitted maximal effect. In outline: as §2
A short description of assay [11]: qHTS of pediatric cancer cell lines to identify multiple opportunities for drug repurposing: Confirmatory screen for Rh30 cells (AID 1347126). Further: nearly all actives have a fitted effect of over 55% in size. Further: potency means the concentration at half of the fitted maximal effect. In outline:
as §2

The nature of assay [12]: qHTS of pediatric cancer cell lines to identify multiple opportunities for drug repurposing: Confirmatory screen for Saos-2 cells (AID 1347127). Further: nearly all actives have a fitted effect of over 60% in size. Further: potency means the concentration at half of the fitted maximal effect. In outline: as §2
Assay [13] in a line: qHTS of pediatric cancer cell lines to identify multiple opportunities for drug repurposing: Confirmatory screen for OHS-50 cells (AID 1347128).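 Further: compound exposure lasted 48 h at 37 degrees C; nearly all actives have a fitted effect of over 55% in size.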 Further: potency means the concentration at half of the fitted maximal effect. In outline:
as §2

Assay [14] can be described thus: qHTS of pediatric cancer cell lines to identify multiple opportunities for drug repurposing: Confirmatory screen for SK-N-SH cells (AID 1347129).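 Further: cells exposed to compound for 48 h before viability read; nearly all actives have a fitted effect of over 60% in size.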 Further: potency means the concentration at half of the fitted maximal effect. In short, it runs like this:
as §2

In assay [15] the target is Furin (Homo sapiens) (UniProt P09958). The assay can be described thus: Furin counterscreen qHTS for Zika virus inhibitors (AID 1347149).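 Further: purified recombinant full-length human furin enzyme at 5 nM; fluorescence gain from furin cutting a BOC-RVRR-AMC peptide substrate over 15 min; top concentration of the series differs between compounds; nearly all actives have a fitted effect of over 70% in size.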 In outline: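 Fluorogenic cleavage of BOC-RVRR-AMC (2 microM final, Km ~15 µM) was monitored (ex 340, em 450 nm) at 37C after 15 min RT preincubation of 5 nM furin with compounds in HEPES pH 7.0 buffer with CaCl2 and Triton X-100. Percent inhibition was fitted to a 4-parameter Hill curve.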
(In general: Counterscreens check selectivity or assay interference.)

Assay [16] can be described thus: qHTS of pediatric cancer cell lines to identify multiple opportunities for drug repurposing: Confirmatory screen for NB-EBc1 cells (AID 1347115).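 Further: cells exposed to compound for 48 h before the viability read; nearly all actives have a fitted effect of over 45% in size.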 Further: potency means the concentration at half of the fitted maximal effect. In short, it runs like this:
as §2

Assay [17] in a line: qHTS of pediatric cancer cell lines to identify multiple opportunities for drug repurposing: Confirmatory screen for control Hh wild type fibroblast cells (AID 1347121). Further: nearly all actives have a fitted effect of over 70% in size. Further: potency means the concentration at half of the fitted maximal effect. In short, it runs like this:
as §2

Assay [18] can be described thus: qHTS of pediatric cancer cell lines to identify multiple opportunities for drug repurposing: Confirmatory screen for Rh18 cells (AID 1347125). Further: nearly all actives have a fitted effect of over 55% in size. Further: potency means the concentration at half of the fitted maximal effect. In outline:
as §2

Structures are written as SMILES. “And” between values parts separate entries of the source, which are not always exact repeats. Equal entries are not always repeated. Results filed as inconclusive are left out. The source made the active and inactive calls. The call rests on the fitted dose curve; in most records, active means well fitted curve in the direction sought with a large enough effect; inconclusive means small, poorly fitted or top-dose-only effect, or another doubt; inactive means no such curve, though single readings can be large; an effect the other way counts as inactive or inconclusive.

Sequence of Furin (Homo sapiens) (P09958 whole entry, looked up): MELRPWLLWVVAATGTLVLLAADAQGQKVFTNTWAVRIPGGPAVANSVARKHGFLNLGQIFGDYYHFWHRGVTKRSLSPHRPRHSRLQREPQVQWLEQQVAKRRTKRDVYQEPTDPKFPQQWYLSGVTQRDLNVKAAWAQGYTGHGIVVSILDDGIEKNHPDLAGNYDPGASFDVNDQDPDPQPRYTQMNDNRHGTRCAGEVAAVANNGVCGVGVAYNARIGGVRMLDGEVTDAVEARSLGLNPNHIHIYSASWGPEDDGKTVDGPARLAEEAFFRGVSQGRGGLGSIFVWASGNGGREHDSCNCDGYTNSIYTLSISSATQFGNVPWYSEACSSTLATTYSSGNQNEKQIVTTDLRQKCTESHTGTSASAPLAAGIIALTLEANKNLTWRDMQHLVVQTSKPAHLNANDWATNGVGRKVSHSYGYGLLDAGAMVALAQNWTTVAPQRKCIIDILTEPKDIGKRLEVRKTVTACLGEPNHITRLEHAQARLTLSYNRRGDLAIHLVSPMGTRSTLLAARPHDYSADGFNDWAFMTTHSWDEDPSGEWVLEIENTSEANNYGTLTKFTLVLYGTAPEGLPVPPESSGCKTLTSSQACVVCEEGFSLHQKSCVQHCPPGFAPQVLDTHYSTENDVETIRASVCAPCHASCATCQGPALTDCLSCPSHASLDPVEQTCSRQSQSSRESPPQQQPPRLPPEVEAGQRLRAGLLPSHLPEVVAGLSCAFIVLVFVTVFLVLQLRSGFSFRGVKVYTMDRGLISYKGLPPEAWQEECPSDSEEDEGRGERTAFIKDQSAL
Sequence of N-terminal Xaa-Pro-Lys N-methyltransferase 1 (Homo sapiens) (Q9BV86 whole entry, looked up): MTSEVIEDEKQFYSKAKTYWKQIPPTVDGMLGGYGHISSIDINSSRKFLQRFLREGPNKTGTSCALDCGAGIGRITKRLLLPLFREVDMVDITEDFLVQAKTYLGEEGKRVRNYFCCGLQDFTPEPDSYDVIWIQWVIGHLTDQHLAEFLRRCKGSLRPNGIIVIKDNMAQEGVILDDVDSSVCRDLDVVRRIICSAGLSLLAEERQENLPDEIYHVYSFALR

In the case of `Cc1ccc(S(=O)(=O)N[C@@H](CCCCN)C(=O)CCl)cc1`, the Potency in assay [1] is 56200 nM (active). For the same compound, the Potency entry in [2] was “inactive”.

As to `C[C@@H]1O[C@@H](O[C@H]2C[C@@H](O)[C@]3(CO)[C@H]4[C@H](O)C[C@]5(C)[C@@H](C6=CC(=O)OC6)CC[C@]5(O)[C@@H]4CC[C@]3(O)C2)[C@H](O)[C@H](O)[C@H]1O`, the Potency in assay [3] is 73.7 nM (active) and 56.2 nM (active); in assay [4], 261 nM (active); in [5], 65.7 nM (active) and 92.8 nM (active); in assay [6], 92.8 nM (active) and 165 nM (active); in [7], 104 nM (active) and 117 nM (active); in [8], 131 nM (active) and 89.1 nM (active). The Potency is 46.5 nM (active) and 39.8 nM (active) in assay [9]; 117 nM (active) in assay [10]; 165 nM (active) in assay [11]; 369 nM (active) and 657 nM (active) in assay [12]; 92.8 nM (active) in assay [13]; 132 nM (active) and 79.4 nM (active) in [14]. Also, the Potency result in assay [1], in [15] and in assay [2] was “inactive” in each case.

In the case of `CCC1(C2=NCCN2)Cc2ccccc2O1` (stereo not given), the Potency result in assay [1] and in assay [2] was “inactive” in each case.

With `N#CC(C#N)=Cc1ccc(O)c(O)c1`, the Potency in [1] was 56200 nM (active).

In the case of `C[C@@H]1[C@@H](CC(C[C@H]2O[C@@H]3O[C@]4(C)CC[C@@H]5[C@H](C)CC[C@@H]([C@H]2C)[C@@]35OO4)C[S+](=O)([O-])c2ccc(COC(=O)N(C)C)cc2)O[C@@H]2O[C@]3(C)CC[C@H]4[C@H](C)CC[C@@H]1[C@@]24OO3` (stereo not given in full), the Potency is 1.04 µM (active) in [3]; 928 nM (active) in assay [16]; 1650 nM (active) in [4]; 233 nM (active) in assay [5]; 585 nM (active) in [6]; 2.33 µM (active) in assay [7]. Further, the Potency in assay [17] is 13100 nM (active); in assay [9], 82.7 nM (active); in [11], 4650 nM (active); in assay [13], 233 nM (active).

As for `N[C@@H](Cc1ccc(N(CCCl)CCCl)cc1)C(=O)O`, the Potency was 23.3 µM (active) in assay [3]; 5850 nM (active) in assay [16]; 20800 nM (active) in assay [4]; 9270 nM (active) in assay [6]; 16.5 µM (active) in assay [7]; 26100 nM (active) in assay [13]. For the same compound, the Potency in assay [14] was 18.7 µM (active). Moreover, the Potency entry in assay [17] is “inactive”.

With `Cn1cc(C2=C(c3cn(C4CCN(Cc5ccccn5)CC4)c4ccccc34)C(=O)NC2=O)c2ccccc21`, the Potency entry in assay [17], in assay [8], in [13] and in [14] was “inactive” throughout.

`O=P1(NCCCl)OCCCN1CCCl` (stereo not given): the Potency result in assay [3], in assay [16], in [4], in assay [5], in assay [6] and in assay [7] was “inactive” each time. In addition, the Potency result in assay [17], in assay [8], in [9], in [10], in assay [18] and in assay [11] was “inactive” in each case. The Potency entry in assay [13] and in assay [14] was “inactive” each time.

In the case of `Cn1c(CCCC(=O)O)nc2cc(N(CCCl)CCCl)ccc21`, the results for the Potency in assay [16], in assay [6] and in assay [1] were 13100 nM (active), 4650 nM (active) and 56200 nM (active), respectively. Further, the Potency result in assay [4], in assay [17], in assay [10], in [18], in [13] and in assay [14] was “inactive” each time.

`Cc1sc2c(c1C)C(c1ccc(Cl)cc1)=N[C@@H](CC(=O)OC(C)(C)C)c1nnc(C)n1-2`: the Potency result in [3], in [4], in assay [17], in assay [8], in assay [9] and in assay [14] was “inactive” throughout. The Potency was 1310 nM (active) in assay [5] and 827 nM (active) in assay [6].

For `CC[C@@H](CO)NC(=O)[C@@H]1C=C2c3cccc4c3c(cn4C)C[C@H]2N(C)C1`, the Potency in assay [1] was 56200 nM (active).

With `CC[N+](CC)(CC)CC`, the Potency result in assay [1] is “inactive”.

Regarding `CCn1cc(C(=O)O)c(=O)c2ccc(C)nc21`, the Potency entry in [1] was “inactive”.

As for `Cc1cccc(C)c1NC1=NCCCS1`, the Potency result in assay [1] and in [2] was “inactive” in each case.

On to `CC[C@@H](CO)NC(=O)[C@@H]1C=C2c3cccc4[nH]cc(c34)C[C@H]2N(C)C1`, for which the Potency in assay [1] is 25100 nM (active); in assay [2], 23800 nM (active).

Regarding `NCC1(CC(=O)O)CCCCC1`, the Potency result in assay [1] and in [2] was “inactive” each time.

For `COC[C@@H](NC(C)=O)C(=O)NCc1ccccc1`, the Potency entry in assay [16], in assay [5], in assay [7], in [17], in assay [18] and in assay [12] was “inactive” throughout. Besides, the Potency entry in assay [13] and in assay [14] was “inactive” throughout.

For `CC(=O)[C@H]1CC[C@H]2[C@@H]3CC[C@H]4C[C@H](O)CC[C@]4(C)[C@H]3C(=O)C[C@]12C`, the Potency entry in assay [1] and in assay [2] was “inactive” each time.

On to `CC(C)CC(N(C)C)C1(c2ccc(Cl)cc2)CCC1` (stereo not given), for which the Potency entry in assay [3], in [16], in assay [9] and in assay [14] was “inactive” throughout. Further, the Potency in assay [6] was 23300 nM (active); in [18] it was 20800 nM (active).

Consider `C=C(C)[C@H]1Cc2c(ccc3c2O[C@@H]2COc4cc(OC)c(OC)cc4[C@@H]2C3=O)O1`, for which the Potency in assay [16] is 293 nM (active); in assay [5] it was 2610 nM (active); in assay [6] it was 329 nM (active); in [7], 0.0329 µM (active); in assay [17] it was 117 nM (active); in [13], 1470 nM (active). In addition, the Potency result in assay [8], in assay [10] and in assay [11] was “inactive” in each case.

For the compound `C[C@H]1O[C@@H](O[C@H]2[C@@H](O)C[C@H](O[C@H]3[C@@H](O)C[C@H](O[C@H]4CC[C@@]5(C)[C@H](CC[C@@H]6[C@@H]5CC[C@]5(C)[C@@H](C7=CC(=O)OC7)CC[C@]65O)C4)O[C@@H]3C)O[C@@H]2C)C[C@H](O)[C@@H]1O`, the Potency was 0.0657 µM (active) in assay [3]; 233 nM (active) in assay [4]; 58.5 nM (active) in assay [5]; 82.7 nM (active) in [6]; 0.0465 µM (active) in [7]; 165 nM (active) in [8]. Also, the Potency in [9] was 73.7 nM (active); in [10], 104 nM (active); in [11], 329 nM (active); in [12], 1.04 µM (active); in assay [14], 0.148 µM (active). Also, the Potency entry in assay [15] and in assay [2] was “inactive” each time.

The values above are taken from PubChem BioAssay (NCATS).
